The record followed here is the supplement of paper PMC6555819.

What all share (assay): PBM binding z-score (relative to random genomic background probes); higher = stronger binding; sequences stand for … in GC…GCGATTGACAGCGTAGAATGAAGG
Assay [1] relates to FXR:RXRa (NR concentration 270 nM, RXRa partner concentration 90 nM). The procedure, abridged:
(§1)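 Binding z-scores take random background probes as their reference. They come from custom Agilent 4×180K protein-binding microarrays incubated 1 h with ligand-free nuclear receptor dimers, with antibodies against each partner (one per run) detecting binding. Scanned fluorescence was regression-normalized.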

Assay [2] deals with LXRa:RXRa (NR concentration 270 nM, RXRa partner concentration 90 nM). The method, boiled down: as §1
Assay [3] concerns LXRa homodimer (NR concentration 270 nM). The procedure, abridged: as §1
Assay [4] deals with LXRb:RXRa (NR concentration 270 nM, RXRa partner concentration 90 nM). The procedure, abridged:
as §1

Assay [5] relates to LXRb homodimer (NR concentration 270 nM). The method, boiled down: as §1
Assay [6] relates to PPARa:RXRa (NR concentration 270 nM, RXRa partner concentration 90 nM). The procedure, abridged: as §1
Assay [7] relates to PPARg:RXRa (NR concentration 180 nM, RXRa partner concentration 90 nM). The method, boiled down: as §1
The test system of assay [8] is PPARg:RXRa 270nM:90nM, anti-RXR (NR concentration 270 nM, RXRa partner concentration 90 nM). The method, boiled down: as §1
The subject of assay [9] is PPARg:RXRa 30nM:10nM, anti-RXR (NR concentration 30 nM, RXRa partner concentration 10 nM). The procedure, abridged:
as §1

In assay [10] the test system is PPARg:RXRa 90nM:30nM, anti-RXR (NR concentration 90 nM, RXRa partner concentration 30 nM). The method, boiled down: as §1

Consider TCTATTAGTTGATTAGGGAAACCGAAACAGCGGA, for which the PBM binding z-score worked out at 0.843 in [1]; 0.826 in assay [2]; 0.343 in [3]; 0.602 in assay [4]; 0.852 in assay [5]; 0.623 in [6]. Besides, the PBM binding z-score in assay [7] was -0.0137; in [8], 2.16; in [9] it was 3.69; in [10], 3.2.

For the sequence AGTCAAAGTTCATCTAGGTAGCGTAAGATATGCT, the PBM binding z-score was determined as 6.22 in assay [1]; 6.03 in [2]; 4.76 in [3]; 3.76 in assay [4]; 1.66 in assay [5]; 4.61 in [6]. Moreover, the PBM binding z-score in assay [7] is 6.29; in [8], 6.38; in assay [9], 3.49; in [10], 5.38.

With TAAATGAGGTTAAAGATCAGGGAACGTGGCGTCG, the PBM binding z-score in assay [1] stood at 3.68; in assay [2], 3.6; in [3], 0.629; in assay [4] it was 2.46; in [5], 1.07; in assay [6], 5.14. Further, the PBM binding z-score is 6.76 in [7], 6.79 in [8], 5.89 in assay [9] and 7.34 in assay [10].

As for CCGACTGGGGCAAGGTTACAATAACGCACAGCCA, the PBM binding z-score is 0.137 in assay [1]; 0.576 in assay [2]; -0.19 in [3]; 0.492 in assay [4]; -1.15 in assay [5]; 1.94 in assay [6]. The PBM binding z-score in [7] worked out at 3; in [8], 2.86; in [9], 1.2; in assay [10], 2.36.

Take GATACAGGGTCAAGGCCAGGGTACGCGTATTGAT: the PBM binding z-score in assay [1] was 6.68; in assay [2], 4.26; in assay [3], -0.139; in [4], 3.62; in assay [5], -0.397; in [6], 5.82. For the same sequence, the PBM binding z-score in assay [7] came out at 5.63; in [8], 5.3; in assay [9], 2.2; in [10], 4.46.

In the case of TAGCCTAGGTCAGATCGGGCCAGTATACGCTATA, the PBM binding z-score in assay [1] is 1.61; in assay [2], 1.09; in [3], -0.264; in assay [4], 0.666; in assay [5] it was -0.213; in [6], 1.7. Also, the PBM binding z-score was 0.85 in assay [7], 0.845 in assay [8], -0.133 in assay [9] and 0.327 in assay [10].

With TGGCCTAGGTCAGATCGGGCCAGTATACGCTATA, the PBM binding z-score in [1] is 2.31; in assay [2], 0.419; in assay [3] it was -0.777; in [4], 0.152; in assay [5], -1.29; in assay [6] it was 1.39. For the same sequence, the PBM binding z-score was 0.44 in [7], 0.442 in [8], -0.693 in [9] and -0.369 in assay [10].

In the case of CCTAGCAGGCCAAACTGGGTCACTCAAGGCTTGA, the PBM binding z-score is 0.705 in assay [1]; 0.962 in assay [2]; -0.345 in assay [3]; 1.07 in assay [4]; -0.564 in [5]; 3.05 in assay [6]. Moreover, the PBM binding z-score was 1.74 in assay [7], 2.06 in assay [8], -0.348 in assay [9] and 0.712 in [10].

Turning to ACAGACAGGTGATGAAGGTAATTCAGGCTATCAT, the PBM binding z-score in [1] was -0.202; in assay [2], -0.317; in assay [3] it was -0.115; in [4] it was -0.471; in assay [5], -0.286; in [6], 0.215. Moreover, the PBM binding z-score was 0.583 in [7], -0.256 in assay [8], 0.0788 in [9] and -0.356 in assay [10].

TCTTGTAGATCAGCAGGAGGTTAAGAAAGATCGA: the PBM binding z-score was -0.201 in [1]; 0.985 in [2]; -0.411 in [3]; 0.538 in [4]; -0.736 in assay [5]; 1.03 in assay [6]. In addition, the PBM binding z-score in assay [7] is -0.21; in [8], 1.36; in assay [9], 2.16; in [10], 1.74.

Turning to TGCCAAAGTTCAAAGGTAACGTAAGTATCCACAC, the PBM binding z-score is 7.28 in assay [1]; 6.4 in assay [2]; 4.65 in assay [3]; 4.85 in [4]; 1.81 in assay [5]; 5.9 in assay [6]. The PBM binding z-score is 7.61 in assay [7], 7.16 in assay [8], 4.42 in [9] and 6.78 in assay [10].

Consider CCTATTAATTGACCATAAGGGCAACCGAAGCTCG, for which the PBM binding z-score in assay [1] stood at 0.865; in assay [2], 0.6; in assay [3], 1.66; in [4] it was 0.747; in [5], 0.711; in assay [6], 0.737. For the same sequence, the PBM binding z-score was found to be 0.586 in [7], 0.878 in assay [8], 0.302 in [9] and 0.73 in [10].

On to TCATCTAGGTAAATGCTAGGTGAAAGTCCGATCT, for which the PBM binding z-score in assay [1] is 0.554; in assay [2], 0.411; in assay [3], 0.0508; in assay [4] it was 0.263; in [5] it was -0.0728; in assay [6], 1.17. Further, the PBM binding z-score in assay [7] was found to be 0.51; in assay [8] it was 2.29; in [9], 3.44; in [10], 2.92.
